Measurements taken from PubChem BioAssay (NCI).
About 83,000 compounds went through this panel and 20% of them were active in at least one assay; those are over-represented in the sample as a whole.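 Cell lines were cultured in 96-well plates, exposed to a single compound concentration, and assessed for percent growth 48 hours later.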 Unmarked numbers belong to inactive results. The source made the active and inactive calls. How the source made its calls: active means growth percent below 10; inactive means the rest.

system: NCI-H23 lung; test: NCI-60 one-dose screen, 48 h (100 = growth as untreated, 0 = no growth, -100 = all killed); details: 10 µM unless noted

SMILES | growth
C/C(=N\N=C1/C(=O)Nc2ccc(Cl)cc21)c1ccc2c(c1)Nc1ccccc1S2 | -28.2% (active)
CCCSc1nc(NCCc2c[nH]c3ccccc23)c(C#N)c(-c2ccc(F)cc2)n1 | 80.6%
COc1cc(C2CC(c3cc(OC)c(OC)c(OC)c3)=NN2C(C)=O)ccc1OCc1ccccc1 (stereo not drawn) | 47.2%
Cc1cc2c(cc1Cl)C(=O)/C(=C/c1ccccc1)O2 | 0.835% (active)
COc1ccc2[nH]cc(-c3nc(N)nnc3-c3cn(C)c4ncccc34)c2c1 | 69.9%
Cc1ccc(C(=O)CSc2nc3ccc(F)cc3c(=O)n2-c2ccc(Cl)cc2)cc1 | 46%
CCCCSc1nc(NCCc2c[nH]c3ccccc23)c(C#N)c(-c2ccccc2)n1 | 15.8%
Cn1cc(-c2nc(N)nnc2-c2c[nH]c3ccc(Br)cc23)c2cccnc21 | 65.5%
CN(C)CCOc1ccc(C(=O)C2[C@H](c3ccc(Cl)cc3)[C@@H](c3ccccc3)NC23C(=O)Nc2ccc(Br)cc23)cc1 (stereo partly drawn) | -2.68% (active)
CN1CCN(/C(=N\c2sc(-c3ccccc3)nc2-c2ccccc2)c2ccccc2)CC1 | 104%
CCCSc1nc(NCCc2c[nH]c3ccccc23)c(C#N)c(-c2ccccc2)n1 | 89.4%
CCN(CC)c1ccnc(CNCCSC(c2ccccc2)(c2ccccc2)c2ccc(OC)cc2)c1 | -41.8% (active)
COc1cc2oc(-c3cccc(C(=O)Nc4cccc([N+](=O)[O-])c4)c3)cc(=O)c2c(OC)c1OC | 41.1%
